The source of these data is PubChem BioAssay (NCATS).

Experiment [1] can be described thus: Viability qHTS for spleen associated tyrosine kinase inhibitor (SYKi) naive MV4-11 cells (AID 1963823). Note: nearly all actives have a fitted effect of over 40% in size. The method in brief:
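qHTS, SYK inhibitor-naive MV4-11; 500 cells/well; 72 hr compound exposure, 37 C; CellTiter-Glo added, 10 min RT; luminescence read.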
On the technique in general: Quantitative high-throughput screening tests each substance at several concentrations.

A short description of experiment [2]: Viability qHTS for spleen associated tyrosine kinase inhibitor (SYKi) drug resistant MV4-11 cells (AID 1963824). Note: nearly all actives have a fitted effect of over 35% in size. An outline of the steps: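 CellTiter-Glo luminescence, read 10 min after reagent addition, reports viability after a 72 hr compound exposure. Cells are an MV4-11 line made resistant to SYK inhibition, seeded at 500 per well onto compound-containing plates.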

Records with an inconclusive call do not appear. Values without a mark were called inactive. The source made the active and inactive calls. Calls come from the whole dose curve; as a rule, active = well fitted cell-killing curve with a large enough effect; inconclusive = small, poorly fitted or top-dose-only effect, or effect the other way; inactive = no such curve, though single readings can be large or run the other way.
Potency is the fitted concentration of half-maximal effect.

`CN(C)C(CCOc1cccc2ccccc12)c1ccccc1` (centres undefined): the Potency is 18.4 µM (active) in experiment [1] and 14.6 µM (active) in experiment [2].
The corresponding values for `CC(C)c1cc2c(c(O)c1O[C@@H]1O[C@H](CO)[C@@H](O)[C@H](O)[C@H]1O)CC1(O)CCC(O)C(C)(C)C1CC2` (some centres undefined) are “inactive” and “inactive”.
The corresponding values for `COC(=O)[C@H](O)[C@H]1C(C)(C)[C@H](OC(=O)C(C)C)[C@@]2(O)C(=O)[C@]1(C)C1CC[C@]3(C)C(CC(=O)O[C@H]3c3ccoc3)[C@]13O[C@@H]32` (some centres undefined) are “inactive” and “inactive”.
The corresponding values for `COc1cc2ncnc(N3CCC(Oc4cnc5ccccc5n4)C3)c2cc1OC` (centres undefined) are 0.58 µM (active) and 0.411 µM (active).
As for `Nc1ccc(-n2nc(C(F)(F)F)cc2C(F)(F)F)cc1`, the Potency entry in experiment [1] and in experiment [2] was “inactive” each time.
Take `OCC(CO)(CO)NCC(O)Cn1c2ccc(Cl)cc2c2cc(Cl)ccc21` (centres undefined): the Potency was 20.6 µM (active) in experiment [1] and 11.6 µM (active) in experiment [2].
With `CC[C@H](CO)Nc1nc(NCc2ccc(-c3ccccn3)cc2)c2ncn(C(C)C)c2n1`, the Potency is 0.13 µM (active) in experiment [1] and 0.259 µM (active) in experiment [2].
As for `C[C@]1(OC(=O)/C=C\c2ccc(O)cc2)C[C@@H](O)[C@]2(O)C=CO[C@@H](O[C@@H]3O[C@H](CO)[C@@H](O)[C@H](O)[C@H]3O)C12` (some centres undefined), the Potency result in experiment [1] and in experiment [2] was “inactive” in each case.
Regarding `CS(=O)(=O)c1ccc([C@@H](CC2CCCC2)C(=O)Nc2cnccn2)cc1Cl`, the Potency was 31.6 µM (active) in experiment [1] and 25.1 µM (active) in experiment [2].
Consider `Cc1cc(N2CCN(C(=O)Oc3ccc(-c4ccccc4)cn3)CC2)c2ccccc2n1`, for which the Potency in experiment [1] was 6.51 µM (active); in experiment [2], 5.8 µM (active).
The corresponding values for `N#CC(=C(/N)Sc1ccccc1N)/C(C#N)=C(/N)Sc1ccccc1N` are 10.3 µM (active) and 7.31 µM (active).
The corresponding values for `CN(C)CCOc1cc(NS(=O)(=O)c2c(Cl)cc(C(F)(F)F)cc2Cl)ccc1Cl` are “inactive” and “inactive”.
The corresponding values for `COc1cc(Br)c(Nc2nc(-c3c(C)nc4ncccn34)cs2)c(Br)c1` are 1.16 µM (active) and 1.16 µM (active).
Turning to `CCCCOc1ccc(CC/C=C2\SC(=O)N(CCN)C2=O)cc1`, the values for the Potency in experiment [1] and in experiment [2] were 5.17 µM (active) and 2.91 µM (active), respectively.
The corresponding values for `COC(=N)c1nc2ccc3ncnc(Nc4ccc(F)cc4Br)c3c2s1` are 1.46 µM (active) and 0.82 µM (active).
Consider `COc1cc(C(=O)OCC2=CCC3C(C(=O)O)=COC(O[C@@H]4O[C@H](CO)[C@@H](O)[C@H](O)[C@H]4O)C23)ccc1O` (some centres undefined), for which the Potency entry in experiment [1] and in experiment [2] was “inactive” in each case.
`COC(=O)C1=COC(OC2OC(CO)C(O)C(O)C2O)C2C(C)C(OC(=O)/C=C/c3ccc(O)cc3)C(O)C12` (centres undefined): the Potency result in experiment [1] and in experiment [2] was “inactive” each time.
`C=CS(=O)(=O)NC1CCN(C(=O)CNc2cc(I)c(Cl)cc2OC)CC1`: the Potency in experiment [1] is 3.26 µM (active); in experiment [2], 2.06 µM (active).
The corresponding values for `CO[C@@H]1CC(OC2CCC3(C)C(CCC45CCC(C6=CC(=O)OC6)C(C)(CCC43)C5=O)C2)O[C@H](C)[C@@H]1O[C@@H]1O[C@H](CO[C@@H]2O[C@H](CO)[C@@H](O)[C@H](O)[C@H]2O)[C@@H](O)[C@H](O)[C@H]1O` (some centres undefined) are 0.873 µM (active) and 0.778 µM (active).
The corresponding values for `CC1CCCCN1CCCOC(=O)c1ccc(OC2CCCCC2)cc1` (centres undefined) are 8.41 µM (active) and 13.3 µM (active).
The corresponding values for `O=C(C[C@@H]1C(C(=O)O)=CO[C@@H](O[C@@H]2O[C@H](CO)[C@@H](O)[C@H](O)[C@H]2O)/C1=C\CO)OCCc1ccc(O)c(O)c1` are “inactive” and “inactive”.
For the compound `CCN1CCN(C(=O)N[C@@H](C(=O)N[C@@H]2C(=O)N3[C@@H]2SC(C)(C)[C@@H]3C(=O)O)c2ccccc2)C(=O)C1=O`, the Potency entry in experiment [1] and in experiment [2] was “inactive” throughout.
On to `CCOC(=O)COc1ccc2c(c1)C[C@@H](NC[C@H](O)c1cccc(Cl)c1)CC2`, for which the Potency in experiment [1] is 18.4 µM (active); in experiment [2] it was 8.2 µM (active).
The corresponding values for `O=C(CCc1ccccc1)c1c(O)c([C@@H]2O[C@H](CO)[C@@H](O)[C@H](O)[C@H]2O)c(O)c([C@@H]2O[C@H](CO)[C@@H](O)[C@H](O)[C@H]2O)c1O` are “inactive” and “inactive”.
Turning to `COc1ccc(CNC(=O)c2cc(-c3cncc(C)c3)ncc2-c2nccs2)nc1OC`, the Potency result in experiment [1] and in experiment [2] was “inactive” each time.
For `c1cc(CN2CCCCC2)cc(OCCCNc2nc3ccccc3s2)c1`, the Potency in experiment [1] is 15 µM (active); in experiment [2] it was 21.1 µM (active).
The corresponding values for `O=C1NC(Cc2ccccc2)C(=O)N2CCCC12` (centres undefined) are “inactive” and “inactive”.
For the compound `C=C1C(=O)OC2/C=C(\COC(C)=O)CC/C=C(\C=O)CC(OC(=O)C(C)CC)C12` (centres undefined), the values for the Potency in experiment [1] and in experiment [2] were 1.59 µM (active) and 1.12 µM (active), respectively.
The corresponding values for `CC1(O)CCC2C(C3C1CCC3(C)O)C2(C)C` (centres undefined) are “inactive” and “inactive”.
The corresponding values for `CC1(C)C2CCC1(C)C(OC(=O)C(O)(CC(=O)O)CC(=O)O)C2` (centres undefined) are “inactive” and “inactive”.
For the compound `c1cc(NCCc2c[nH]c3ccccc23)cc(Nc2ccncc2)c1`, the figures for the Potency in experiment [1] and in experiment [2] were 0.58 µM (active) and 0.651 µM (active), respectively.
The corresponding values for `CSC(=O)OCC1=C[C@@H]2OC(=O)C3=CO[C@@H](O[C@@H]4O[C@H](CO)[C@@H](O)[C@H](O)[C@H]4O)[C@H]1[C@@H]32` are “inactive” and “inactive”.
The corresponding values for `C[C@]1(CO)CCC[C@]2(C)C3=C(CCC12)COC3` (some centres undefined) are “inactive” and “inactive”.
The corresponding values for `CCN(CC)CCNc1ccc2ncn3c4ccc(O)cc4c(=O)c1c23` are 0.164 µM (active) and 0.291 µM (active).
Consider `CC(=O)/C=C/C1(O)C(C)CC(O[C@@H]2O[C@H](CO)[C@@H](O)[C@H](O)[C@H]2O)CC1(C)C` (some centres undefined), for which the Potency entry in experiment [1] and in experiment [2] was “inactive” throughout.
Consider `C1CCN2CC3C[C@@H](CN4CCCC[C@@H]34)[C@H]2C1`, for which the Potency entry in experiment [1] and in experiment [2] was “inactive” each time.
Take `Cc1cccc(/C=N/Nc2cc(N3CCOCC3)n3nc(-c4ccncc4)cc3n2)c1`: the Potency in experiment [1] was 1.03 µM (active); in experiment [2], 0.291 µM (active).
`CC1(C)CCCC2(C)c3c4c(c(=O)oc(=O)c3=CCC12)=CCC1C(C)(C)CCCC41C` (centres undefined): the Potency entry in experiment [1] and in experiment [2] was “inactive” throughout.
With `C=C1CC[C@@H](O)[C@]2(C)CC[C@H]3C(=C)C(=O)O[C@@H]3[C@@H]12`, the Potency in experiment [1] was 18.4 µM (active); in experiment [2], 11.6 µM (active).
The corresponding values for `CCCCCc1ccc(/C=C/[C@H](O)[C@@H](CO)NC)cc1` are 11.6 µM (active) and 20.6 µM (active).
For the compound `CCN(Cc1cccnc1)C(=O)CN(c1ccc(OC)nc1)S(=O)(=O)c1ccccc1C`, the Potency result in experiment [1] and in experiment [2] was “inactive” in each case.
`COC(=O)CCc1cc2ccoc2c(OC)c1O[C@@H]1O[C@H](CO)[C@@H](O)[C@H](O)[C@H]1O`: the Potency result in experiment [1] and in experiment [2] was “inactive” each time.
Consider `C=C1CC[C@H]2[C@@](C)(CCC(OC3OC(CO)C(O)C(O)C3O)[C@@]2(C)CO)C1C(=O)CC1=CCOC1=O` (some centres undefined), for which the Potency result in experiment [1] and in experiment [2] was “inactive” in each case.
As to `COc1ccc(C2=NC(c3ccc(Cl)cc3)C(c3ccc(Cl)cc3)N2C(=O)N2CCNC(=O)C2)c(OC(C)C)c1` (centres undefined), the Potency in experiment [1] was 16.4 µM (active); in experiment [2] it was 18.4 µM (active).
The corresponding values for `CC(C)CC(=O)c1c(O)cc2c(c1O)C(CC(C)C)C1=C(O2)C(C)(C)C(=O)C(C)(C)C1=O` (centres undefined) are 8.93 µM (active) and 8.93 µM (active).
The corresponding values for `C/C=C(\C)C(=O)OCC1OC(OC2OC(CO)C(O)C(O)C2O)C(O)C(O)C1O` (centres undefined) are “inactive” and “inactive”.
The corresponding values for `C=C(C)C(=O)O[C@H]1C[C@@](C)(O)C(=O)CC(O)/C(C)=C\[C@H]2OC(=O)C(=C)[C@H]12` (some centres undefined) are 1.61 µM (active) and 2.02 µM (active).
In the case of `COc1ccc(C2=N[C@@H](c3ccc(Cl)cc3)[C@@H](c3ccc(Cl)cc3)N2C(=O)N2CCNC(=O)C2)c(OC(C)C)c1`, the Potency in experiment [1] is 20.6 µM (active); in experiment [2], 10.3 µM (active).
With `CCN(CC)Cc1cccc(/C=C/c2nc3ccc(F)cc3c(=O)n2-c2ccccc2Cl)n1`, the Potency in experiment [1] is 11.6 µM (active); in experiment [2] it was 9.2 µM (active).
The corresponding values for `COc1ccc2c(c1)O[C@H](O[C@@H]1O[C@H](CO)[C@@H](O)[C@H](O)[C@H]1O)C(=O)N2` are “inactive” and “inactive”.
As for `CC(C)CC(=O)O[C@@H]1O[C@H](CO)[C@@H](O[C@H]2O[C@H](C)[C@@H](N[C@H]3C=C(CO)[C@@H](O[C@H]4O[C@H](CO)[C@@H](O[C@H]5O[C@H](CO)[C@@H](O[C@H]6O[C@H](CO)[C@@H](O)[C@H](O)[C@H]6O)[C@H](O)[C@H]5O)[C@H](O)[C@H]4O)[C@H](O)[C@H]3O)[C@H](O)[C@H]2O)[C@H](O)[C@H]1O`, the viability (% of control) in experiment [1] was 82.5% [at 9.25 µM]. In experiment [2], the viability, % of control was 101% [at 9.25 µM].
For `CC1(C)CC2C=C(C(=O)O)C3COC(=O)C(O)(CO)C23C1` (centres undefined), the Potency entry in experiment [1] and in experiment [2] was “inactive” throughout.
As for `COc1c2c(c(C)c3c1C(=O)OC3)O[C@@]1(C)CC(O)C(C(C)(C)O)[C@](C)(CCC(=O)O)[C@H]1C2` (some centres undefined), the Potency in experiment [1] was 7.96 µM (active); in experiment [2], 7.09 µM (active).
As to `CC(CCC1C(C(=O)O)=CC(=O)CC1(C)C)O[C@@H]1O[C@H](CO)[C@@H](O)[C@H](O)[C@H]1O` (some centres undefined), the Potency result in experiment [1] and in experiment [2] was “inactive” each time.
On to `O=C(c1c(F)ccc(NS(=O)(=O)N2CC[C@@H](F)C2)c1F)c1c[nH]c2ncc(-c3cnc(C4CC4)nc3)cc12`, for which the Potency was 6.51 µM (active) in experiment [1] and 8.2 µM (active) in experiment [2].
Take `Cc1cc(-c2ccc(/C=C3\SC(=Nc4ccc(Cl)c(C(=O)O)c4)NC3=O)o2)c([N+](=O)[O-])cc1C`: the Potency entry in experiment [1] and in experiment [2] was “inactive” throughout.
With `COc1cc(/C=C/C=O)cc(OC)c1O[C@@H]1O[C@H](CO)[C@@H](O)[C@H](O)[C@H]1O`, the Potency result in experiment [1] and in experiment [2] was “inactive” throughout.
For `CC1=CCC2C(C)(CO)CCCC2(CO)C1CO` (centres undefined), in experiment [1], the Potency entry was “inactive”. Besides, the Potency in experiment [2] was 16.4 µM (active).
The corresponding values for `O=C(/C=C/c1ccc(O)cc1)OC1[C@H](O)CC(O)(C(=O)O)C[C@H]1O` (some centres undefined) are “inactive” and “inactive”.
With `CN1c2c(nc(N)[nH]c2=O)NC[C@@H]1CNc1ccc(C(=O)N[C@@H](CCC(=O)O)C(=O)O)cc1`, the Potency result in experiment [1] and in experiment [2] was “inactive” in each case.
For `O=C(OC[C@@]1(O)CO[C@@H](O[C@H]2[C@H](Oc3ccc(O)cc3)O[C@H](CO)[C@@H](O)[C@@H]2O)[C@@H]1O)c1ccc(O)cc1`, the Potency entry in experiment [1] and in experiment [2] was “inactive” each time.
For the compound `CN(CC(=O)N(Cc1ccc(C2CCCCC2)cc1)c1ccc(C(=O)O)cc1)S(=O)(=O)c1c(F)c(F)c(F)c(F)c1F`, the Potency in experiment [1] was 1.84 µM (active); in experiment [2] it was 1.03 µM (active).
